# The other results are listed elsewhere or left out. No count for the full screen is at hand.
# Molecular target: furin, P09958
# Assay: furin cleavage Z-score vs untreated control; higher = more cleavage, active = 3.5 or more, inactive = 1 or less, 8 variable residues between constant flanks
# Protocol: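 Multiplexed peptide-cDNA fusion cleavage assay. 8-mer variable peptides flanked by constant Cys-Ala (N-term) and Ala-Gly-Asn-Ala-Ser-Ala-Ser-Ala (C-term) and conjugated to a cDNA oligonucleotide were bead-immobilised via the N-terminus. They were treated with purified furin at a 1:10 enzyme:substrate ratio in 50 mM HEPES pH 7.5, 1 mM CaCl2, 100 mM NaCl for 7.5, 15 or 30 min. Released cDNA was counted by next-generation sequencing, and log counts versus no-furin controls were lowess-adjusted and converted to robust Z-scores.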
# furin, P09958, sequence (P09958 whole entry): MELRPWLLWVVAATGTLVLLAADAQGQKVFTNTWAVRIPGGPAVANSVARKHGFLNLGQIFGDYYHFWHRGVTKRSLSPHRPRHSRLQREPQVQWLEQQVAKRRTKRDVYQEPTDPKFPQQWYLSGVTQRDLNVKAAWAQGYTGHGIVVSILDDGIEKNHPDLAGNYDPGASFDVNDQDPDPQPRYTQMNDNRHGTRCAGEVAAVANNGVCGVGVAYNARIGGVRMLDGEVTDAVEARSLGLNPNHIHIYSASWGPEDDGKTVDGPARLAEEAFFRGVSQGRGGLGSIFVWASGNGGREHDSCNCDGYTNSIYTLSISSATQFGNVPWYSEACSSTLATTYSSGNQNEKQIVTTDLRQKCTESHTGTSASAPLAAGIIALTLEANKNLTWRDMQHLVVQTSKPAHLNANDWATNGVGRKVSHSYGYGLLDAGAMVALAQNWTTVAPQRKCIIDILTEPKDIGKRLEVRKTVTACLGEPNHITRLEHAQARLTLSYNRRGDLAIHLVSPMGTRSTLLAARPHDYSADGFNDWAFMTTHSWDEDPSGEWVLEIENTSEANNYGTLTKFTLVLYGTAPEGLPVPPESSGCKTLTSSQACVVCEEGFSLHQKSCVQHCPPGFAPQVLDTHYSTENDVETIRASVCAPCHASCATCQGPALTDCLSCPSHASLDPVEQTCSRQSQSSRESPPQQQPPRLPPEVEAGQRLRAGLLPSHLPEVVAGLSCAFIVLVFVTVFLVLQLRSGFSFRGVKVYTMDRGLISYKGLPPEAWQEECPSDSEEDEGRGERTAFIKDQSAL
sequence,measurement,setting,value
CAMELCSQHLAGNASASA [HC1705],furin cleavage Z-score,7.5 min,2.69
same,furin cleavage Z-score,15 min,0.76 (inactive)
same,furin cleavage Z-score,30 min,2.04
CAMEENSQHLAGNASASA [HC18],furin cleavage Z-score,7.5 min,0.787 (inactive)
same,furin cleavage Z-score,15 min,0.956 (inactive)
same,furin cleavage Z-score,30 min,2.04
CAGGSAGHTVAGNASASA [HC355],furin cleavage Z-score,7.5 min,0.866 (inactive)
same,furin cleavage Z-score,15 min,-0.487 (inactive)
same,furin cleavage Z-score,30 min,0.0302 (inactive)
CAPVCCSMSYAGNASASA [HC1999],furin cleavage Z-score,7.5 min,0.302 (inactive)
same,furin cleavage Z-score,15 min,-0.969 (inactive)
same,furin cleavage Z-score,30 min,1.74
CAFKTWLKAKAGNASASA [HC1156],furin cleavage Z-score,7.5 min,-0.496 (inactive)
same,furin cleavage Z-score,15 min,-0.829 (inactive)
same,furin cleavage Z-score,30 min,-0.782 (inactive)
CAIPDRLRKCAGNASASA [FS-1014],furin cleavage Z-score,7.5 min,-0.934 (inactive)
same,furin cleavage Z-score,15 min,-0.376 (inactive)
same,furin cleavage Z-score,30 min,-0.995 (inactive)
CASVLIARDQAGNASASA [HC1586],furin cleavage Z-score,7.5 min,0.606 (inactive)
same,furin cleavage Z-score,15 min,0.779 (inactive)
same,furin cleavage Z-score,30 min,-0.441 (inactive)
CASQLRYRRCAGNASASA [FS-503],furin cleavage Z-score,7.5 min,5.96 (active)
same,furin cleavage Z-score,15 min,7.81 (active)
same,furin cleavage Z-score,30 min,5.84 (active)
CASGARRRRCAGNASASA [FS-498],furin cleavage Z-score,7.5 min,0.58 (inactive)
same,furin cleavage Z-score,15 min,0.416 (inactive)
same,furin cleavage Z-score,30 min,0.773 (inactive)
CADLELITSCAGNASASA [HC1550],furin cleavage Z-score,7.5 min,0.66 (inactive)
same,furin cleavage Z-score,15 min,-0.229 (inactive)
same,furin cleavage Z-score,30 min,0.498 (inactive)
CADPQRSRRCAGNASASA [FS-986],furin cleavage Z-score,7.5 min,0.928 (inactive)
same,furin cleavage Z-score,15 min,0.649 (inactive)
same,furin cleavage Z-score,30 min,1.13
CAQVMRRRRCAGNASASA [FS-1558],furin cleavage Z-score,7.5 min,7.16 (active)
same,furin cleavage Z-score,15 min,5.85 (active)
same,furin cleavage Z-score,30 min,4.82 (active)
CAEHHRSRRCAGNASASA [FS-989],furin cleavage Z-score,7.5 min,2.96
same,furin cleavage Z-score,15 min,3.54 (active)
same,furin cleavage Z-score,30 min,3.96 (active)
CAQSLRCRRCAGNASASA [FS-623],furin cleavage Z-score,7.5 min,-0.625 (inactive)
same,furin cleavage Z-score,15 min,-0.00103 (inactive)
same,furin cleavage Z-score,30 min,-0.127 (inactive)
CAFEMEECSQAGNASASA [HC1787],furin cleavage Z-score,7.5 min,-0.0244 (inactive)
same,furin cleavage Z-score,15 min,-1.03 (inactive)
same,furin cleavage Z-score,30 min,0.747 (inactive)
CAEVPCHRSSAGNASASA [HC2397],furin cleavage Z-score,7.5 min,0.159 (inactive)
same,furin cleavage Z-score,15 min,1.25
same,furin cleavage Z-score,30 min,1.43
CASTGRVGRSAGNASASA [FS-1168],furin cleavage Z-score,7.5 min,4.32 (active)
same,furin cleavage Z-score,15 min,6.64 (active)
same,furin cleavage Z-score,30 min,7 (active)
CASHSREGRSAGNASASA [FS-1281],furin cleavage Z-score,7.5 min,2.57
same,furin cleavage Z-score,15 min,1.17
same,furin cleavage Z-score,30 min,3.76 (active)
CAEVCCHRPSAGNASASA [HC2360],furin cleavage Z-score,7.5 min,0.494 (inactive)
same,furin cleavage Z-score,15 min,0.659 (inactive)
same,furin cleavage Z-score,30 min,-0.0079 (inactive)
CASTGYPKRSAGNASASA [FS-1616],furin cleavage Z-score,7.5 min,0.639 (inactive)
same,furin cleavage Z-score,15 min,-0.301 (inactive)
same,furin cleavage Z-score,30 min,-0.705 (inactive)
CAEVRCHRPSAGNASASA [HC2353],furin cleavage Z-score,7.5 min,1.89
same,furin cleavage Z-score,15 min,0.104 (inactive)
same,furin cleavage Z-score,30 min,-0.327 (inactive)
CALYSRVGRSAGNASASA [FS-617],furin cleavage Z-score,7.5 min,8 (active)
same,furin cleavage Z-score,15 min,8.87 (active)
same,furin cleavage Z-score,30 min,7.73 (active)
CAEVRRVGRSAGNASASA [FS-766],furin cleavage Z-score,7.5 min,5.5 (active)
same,furin cleavage Z-score,15 min,6.28 (active)
same,furin cleavage Z-score,30 min,4.53 (active)
CAAIFQGPIDAGNASASA [NG8],furin cleavage Z-score,7.5 min,-1.22 (inactive)
same,furin cleavage Z-score,15 min,0.323 (inactive)
same,furin cleavage Z-score,30 min,-1.13 (inactive)
CAMEECSQNLAGNASASA [HC1761],furin cleavage Z-score,7.5 min,-0.233 (inactive)
same,furin cleavage Z-score,15 min,0.845 (inactive)
same,furin cleavage Z-score,30 min,0.876 (inactive)
CAECEVPCHRAGNASASA [HC2460],furin cleavage Z-score,7.5 min,1.55
same,furin cleavage Z-score,15 min,-0.187 (inactive)
same,furin cleavage Z-score,30 min,2.66
CAPPQRTQRSAGNASASA [FS-1049],furin cleavage Z-score,7.5 min,4.31 (active)
same,furin cleavage Z-score,15 min,5.78 (active)
same,furin cleavage Z-score,30 min,6.79 (active)
CAHPSPLKRSAGNASASA [FS-597],furin cleavage Z-score,7.5 min,-0.0472 (inactive)
same,furin cleavage Z-score,15 min,2.27
same,furin cleavage Z-score,30 min,1.02
CAKPSKLKRSAGNASASA [FS-546],furin cleavage Z-score,7.5 min,7.13 (active)
same,furin cleavage Z-score,15 min,8.9 (active)
same,furin cleavage Z-score,30 min,7.35 (active)
CALPCRPQRSAGNASASA [FS-612],furin cleavage Z-score,7.5 min,0.0451 (inactive)
same,furin cleavage Z-score,15 min,0.649 (inactive)
same,furin cleavage Z-score,30 min,1.4
CAPPQKAKRSAGNASASA [FS-70],furin cleavage Z-score,7.5 min,10.3 (active)
same,furin cleavage Z-score,15 min,12.4 (active)
same,furin cleavage Z-score,30 min,10.2 (active)
CAPAQRLARSAGNASASA [FS-1471],furin cleavage Z-score,7.5 min,10.2 (active)
same,furin cleavage Z-score,15 min,11.3 (active)
same,furin cleavage Z-score,30 min,9.54 (active)

# Source: the supplement of paper PMC3545927
